Most compounds without a hit are left out; they make up all but 0.45% or so of the library.
EPAC1 ag – agonists of human EPAC1; O95398; EPAC1 agonist qHTS, biochemical assay; response scale: 100% = response to 6.5 mM cAMP; Potency, µM (titrated, usually from 154 µM), for inactives: at the top dose activation, most hits filed as activators; hit rate 0.073% among 360,000; AID 720707; also: nearly all actives have a fitted effect of over 60% in size
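Nucleotide exchange assay: 100 nM EPAC1 with 250 nM Rap1B loaded with BODIPY-GDP and 50 uM GDP, room temperature. Fluorescence (480/540 nm) read every 5 min for 30 min; signal change normalized to 6.5 mM cAMP as full agonist.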
EPAC1 antagonist – EPAC1 (human) antagonism | hit rate 0.14% among 360,000 | EPAC1 GEF assay, Rap1b-BODIPY-GDP exchange fluorescence | Potency, µM (titrated, usually from 115 µM), for the others: at the highest dose activity change, negative = inhibition, usual class: inhibitors | O95398;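 also: plate controls were vehicle for no effect and positive control for full effect; nearly all actives have a fitted effect of over 50% in size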
EPAC2 antagonist – EPAC2 (human) antagonism | Q8WZA2 | EPAC2 GEF exchange of Rap1B-BODIPY-GDP, fluorescence | Potency, µM (highest dose often 114 µM), inactives show top-dose activity, negative = inhibition, usual class: inhibitors | hit rate 0.18% among 360,000 | AID 720708; also: % is scaled to controls: 0 for no effect and ±100 for the full control effect; nearly all actives have a fitted effect of over 45% in size
EPAC2 ag – EPAC2 (human) agonism; Potency, µM (titrated, usually from 154 µM), for the others: at the top dose activation, most hits filed as activators; hit rate 0.079% among 360,000; Q8WZA2; EPAC2 activation, biochemical qHTS; response scale: 100% = 6.5 mM cAMP response; also: nearly all actives have a fitted effect of over 50% in size
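Compounds were titrated in qHTS against a Rap1B-BODIPY-GDP (250 nM) complex with EPAC2 (100 nM) and GDP (50 uM). BODIPY-GDP release tracked at 480/540 nm over 30 min at room temperature, normalized to 6.5 mM cAMP.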
USP1-UAF1 inh – inhibitors of human USP1/UAF1 deubiquitinase; recombinant USP1/UAF1, Ub-Rhodamine cleavage fluorescence; hit rate 0.23% among 390,000; Potency, µM (titrated, usually from 57.1 µM), without a hit: at the top dose activity change, negative = inhibition, usual class: inhibitors; AID 743255; also: % is scaled to controls: 0 for no effect and ±100 for the full control effect; nearly all actives have a fitted effect of over 60% in size
Target sequence (O94782 whole entry, looked up): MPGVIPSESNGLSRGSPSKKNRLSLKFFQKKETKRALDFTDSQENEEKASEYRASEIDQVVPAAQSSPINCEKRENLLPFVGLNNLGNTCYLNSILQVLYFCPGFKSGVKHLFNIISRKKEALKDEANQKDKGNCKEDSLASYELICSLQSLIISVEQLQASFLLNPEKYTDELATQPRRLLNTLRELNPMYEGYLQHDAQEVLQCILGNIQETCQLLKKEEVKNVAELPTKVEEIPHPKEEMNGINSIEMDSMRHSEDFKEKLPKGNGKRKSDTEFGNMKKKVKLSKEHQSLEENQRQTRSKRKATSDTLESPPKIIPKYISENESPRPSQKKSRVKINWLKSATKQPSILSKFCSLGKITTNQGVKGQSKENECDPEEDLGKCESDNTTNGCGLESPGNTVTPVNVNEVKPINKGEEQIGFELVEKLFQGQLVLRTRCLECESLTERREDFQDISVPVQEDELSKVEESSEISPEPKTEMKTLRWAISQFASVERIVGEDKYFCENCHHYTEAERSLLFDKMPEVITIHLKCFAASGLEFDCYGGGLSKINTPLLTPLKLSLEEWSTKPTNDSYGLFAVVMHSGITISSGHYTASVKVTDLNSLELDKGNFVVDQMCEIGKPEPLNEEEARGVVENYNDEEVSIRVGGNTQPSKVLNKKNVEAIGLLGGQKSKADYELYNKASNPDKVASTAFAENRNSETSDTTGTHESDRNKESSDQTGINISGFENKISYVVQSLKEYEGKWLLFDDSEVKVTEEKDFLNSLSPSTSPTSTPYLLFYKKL
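In this screen, compounds sit with the deubiquitinase complex (1nM) for 15 min at room temperature before Ub-Rho is added at 150nM final. Fluorescence rise is then followed for 6 reads every 60 seconds.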
USP2a block – USP2a (human) protease inhibition; O75604; USP2 core, Ub-CHOP2 coupled fluorogenic reporter, 485/531; Potency, µM (series often up to 38.3 µM), inactives show at the top dose activity change, negative = inhibition, usual class: inhibitors; hit rate 0.01% among 330,000; AID 463254;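 also: plate controls were DMSO wells for no effect and full inhibition by NEM control for full effect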
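USP2 core (10nM final) preincubated 30min RT with compound in 20mM Tris-HCl pH 8.0, 2mM CaCl2, 2mM beta-mercaptoethanol, 0.05% CHAPS; 25nM Ub-CHOP2 plus 25nM reporter substrate added, fluorescence (Ex485/Em531) read after 60min.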
* = called active by the depositor; ? = inconclusive; / = not tested or not shown; [ ] = another dose, or the depositor's remark. Calls follow the shape of the dose curve; as a rule, active = well fitted curve in the direction sought with a large enough effect; inconclusive = small, poorly fitted or top-dose-only effect, or another doubt; inactive = no such curve, though single readings can be large; an effect the other way counts as inactive or inconclusive. Potency is read from the fitted curve at half-maximal effect.

SMILES | EPAC1 ag | EPAC1 antagonist | EPAC2 antagonist | EPAC2 ag | USP1-UAF1 inh | USP2a block
CCc1ccccc1NC(=O)Cn1nnc2sc3c(c2c1=O)CCC(C(C)(C)C)C3 (stereo not drawn) | / | / | / | / | -16.8% | /
Cc1ccc(S(=O)(=O)N2CCCCC2)cc1C(=O)NCCC1=CCCCC1 | 112µM* | -5.8% | -1.6% | 5.6% | -22.6% | -1.0%
Cc1ccc(-n2ncc3c(NCCC4=CCCCC4)ncnc32)cc1 | / | / | / | / | -9.3% | /
CC(NC(=O)Nc1ccc(O)cc1)(C(F)(F)F)C(F)(F)F | -1.8% | 79.4µM* | ? | -19.5% | ? | 1.6%
O=C(O)C(Cc1ccccc1)N1C(=O)/C(=C/C=C/c2ccco2)SC1=S (stereo not drawn) | 13.8% | 89.1µM* | -27.2% | -0.3% | ? | ?
CCOc1ccc(N=C2NC(=O)S/C2=C\c2ccc(Cl)cc2)cc1 | 2.8% | -12.4% | -8.3% | 4.3% | -5.3% | 2.4%
Cc1noc(/C=C/c2cccnc2)c1[N+](=O)[O-] | -3.1% | 10.6% | 27.1% | 6.3% | -25.6% | 3.3%
Cc1cccc(Cn2c(CN3CCC(C(=O)NCCc4ccccc4)CC3)cc3ccccc32)c1 | / | / | / | / | -18.2% | /
Cc1ccc(O)c(C(=O)c2cc(C#N)c(=O)n(-c3nccs3)c2)c1 | 39.8µM* | 58.4% | 177.8% | 112µM* | 17.8µM* | ?
O=C1c2ccccc2C(c2nnnn2Cc2ccccc2)N1CCc1c[nH]c2ccccc12 (stereo not drawn) | 7.8% | -15.1% | 75.2µM* | 10.4% | / | /
COc1cc2ccccc2cc1C(=O)NC(=S)Nc1ccc(C(=O)O)cc1 | 1.8% | -9.8% | -6.3% | 14.4% | -15.2% | -0.8%
CCOC(=O)[C@H]1[C@H]2COc3ccc(C)cc3[C@@H]2N2C(=O)c3ccc(C)cc3NC(=O)[C@@]12C | ? | 10.5% | 17.1% | 79.4µM* | -18.5% | 1.2%
O=C(NC1CCCCC1)c1cccc2c1C(=O)c1ccc(N3CCCC3)cc1S2(=O)=O | -12.2% | 1.9% | 61.0% | -32.1% | ? | 5.3%
COc1ccc(C(=O)CC(C(=O)O)c2ccc(OC)c(OC)c2)cc1OC (stereo not drawn) | -8.8% | 8.1% | 8.8% | 3.4% | -25.0% | /
O=C1C(C2=C(O)c3ccccc3C2=O)=Nc2ccccc21 | 5.9% | -0.7% | ? | 7.5% | 14.1µM* | -5.7%
CN(C)CCOCCP(=O)(c1ccccc1)c1ccccc1 | 2.8% | 4.1% | -3.7% | 10.8% | -7.8% | 10µM*
Cc1cc2nc3c(=O)[nH]c(=O)[nH]c3nc2c([N+](=O)[O-])c1N | 89.1µM* | 15.4% | 33.1% | 12.3% | ? | ?
COc1cc(C2c3cc4c(cc3CC3COC(=O)N32)OCO4)cc(OC)c1OC (stereo not drawn) | -5.3% | -1.9% | 11.5% | 0.0% | -7.2% | /
CSCCC(NS(=O)(=O)c1ccc2c(c1)oc(=O)n2C)C(=O)N1CCN(c2cc(Cl)ccc2C)CC1 (stereo not drawn) | / | / | / | / | 2.2% | /
CC1(Cc2cccc(F)c2)C(=O)Nc2ccc(-c3cccnc3)cc21 (stereo not drawn) | -17.9% | -8.2% | ? | 4.9% | / | /
CC(=O)N1CCC2(CC1)OC(=O)C(C)=C2C(=O)Nc1cccc(Cl)c1C | / | / | / | / | -23.8% | /
O=C(O)c1cc(-c2ccc(/C=C3/SC(=S)N(Cc4ccccc4)C3=O)o2)ccc1Cl | 9.9% | -1.2% | ? | 23.2% | 25.1µM* | 0.6%
Cc1ccc(-n2nnnc2C(=Cc2ccc(N(C)C)cc2)c2nnnn2-c2ccc(C)cc2)cc1 | 5.5% | 14.5% | 3.2% | 12.2% | 22.4µM* | 17.5%
COc1ccc(CCn2c(=N)c(S(=O)(=O)c3ccc(C)cc3)cc3c(=O)n4ccccc4nc32)cc1 | -17.4% | 104.9% | 89.1µM* | -7.5% | -17.3% | 0.8%
O=C(N/N=C/c1ccc(O)cc1)c1cccc(C(F)(F)F)c1 | 0.1% | -4.3% | -10.8% | -12.7% | -11.2% | 0.1%
SMILES | EPAC1 ag | EPAC1 antagonist | EPAC2 antagonist | EPAC2 ag | USP1-UAF1 inh | USP2a block
Cc1ccc2nc3sc(C(=O)NCc4ccco4)c(N)c3cc2c1 | 100µM* | 104.8% | -8.2%[57.1 µM] | -8.4% | 366.7% | ?
O=c1[nH][nH]c2c(N=Cc3ccccc3O)ccc(F)c12 | 3.5% | 39.8µM* | 3.9% | -1.4% | 28.2µM* | 1.4%
CC(/C=C1\SC(=S)N(CCCC(=O)Nc2ccc(C(=O)O)c(O)c2)C1=O)=C\c1ccccc1 | -5.3% | ? | ? | 6.0% | -13.4% | -11.9%
Nc1nc2c(nc(Br)n2[C@@H]2O[C@@H]3COP(=O)(O)O[C@H]3[C@H]2O)c(=O)[nH]1 | 11.6% | -13.4% | 16.5% | 16.4% | -12.7% | /
CN(Cc1ccc(F)cc1)C(=O)c1cccc(OCc2ccccc2)c1 | 7.2% | -5.9% | 50.1µM* | 16.6% | -8.4% | 2.3%
CN(C)c1ccc(/C=C(\C#N)C(=O)Nc2nc3c(s2)CCN(Cc2ccccc2)C3)cc1 | 0.0% | -3.4% | 192.8% | 112µM* | 4.47µM* | 6.3%
O=C(N/N=C/c1ccccc1Cl)c1[nH]c2ccc(Br)cc2c1-c1ccccc1 | 112µM* | 254.4% | -33.7% | -138.5% | ? | -1.0%
CCOc1ccc(NC(=O)CN(C)C(=O)c2cc(-c3cccs3)nn2-c2ccccc2)cc1OCC | -11.4% | 26.9% | 36.0% | -8.5% | -17.5% | 1.5%
Cc1nc2ccccc2n1-c1ccccc1 | -2.6% | 9.0% | 13.7% | -0.5% | -13.5% | 2.6%
CCc1ccc(O)c(N=Cc2ccccc2O)c1 | 1.0% | 6.7% | 3.1% | 0.6% | -22.5% | 2.2%
CCOC(=O)C1CCN(c2nc3c(S(=O)(=O)c4ccccc4)nnn3c3ccsc23)CC1 | / | / | / | / | 5.7% | /
CCCCCNC(=O)C1C(=O)Nc2ccccc2C(=O)N1c1ccc(OC)cc1 (stereo not drawn) | 4.1% | 13.8% | 2.9% | 1.2% | / | /
CC(C)C[C@H](NC(=O)C1(c2ccccc2)CCN(C(=O)OC(C)(C)C)CC1)C(=O)N1CCC[C@H]1C(=O)O | 0.2% | ? | 79.4µM* | -13.0% | -12.1% | 0.4%
COc1ccc(N(C(=O)c2snc(C(N)=O)c2N)C(C(=O)NC2CCCC2)c2cccs2)cc1OC (stereo not drawn) | -14.0% | 50.1µM* | -15.7% | 2.7% | ? | -3.6%
O=C(CSc1nc2ccccc2o1)N/N=C/c1ccccc1 | -0.4% | -22.8% | 18.8% | -2.3% | -11.1% | 4.0%
NC(=O)c1sc2nc3c(c(-c4ccco4)c2c1N)CCCC3 | 10.7% | 7.0% | -13.5% | 1.2% | -15.0% | -1.2%

Source: PubChem
